Shown is part of a subset that was picked to be rich in hits.
AmpC no deterg = AmpC beta-lactamase inhibition without detergent; AmpC nitrocefin hydrolysis, absorbance 480 nm, 0.0001% Triton; Potency, µM (highest dose often 57.1 µM), for the others: top-dose activity change, negative = inhibition, usual class: inhibitors; 330,000 compounds, 0.52% hits; P00811; AID 485341;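 note: potency is the fitted concentration of half-maximal effect; plate controls were no compound for no effect and no enzyme for full effect; nearly all actives have a fitted effect of over 20% in size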
Target sequence (P00811 whole entry, looked up): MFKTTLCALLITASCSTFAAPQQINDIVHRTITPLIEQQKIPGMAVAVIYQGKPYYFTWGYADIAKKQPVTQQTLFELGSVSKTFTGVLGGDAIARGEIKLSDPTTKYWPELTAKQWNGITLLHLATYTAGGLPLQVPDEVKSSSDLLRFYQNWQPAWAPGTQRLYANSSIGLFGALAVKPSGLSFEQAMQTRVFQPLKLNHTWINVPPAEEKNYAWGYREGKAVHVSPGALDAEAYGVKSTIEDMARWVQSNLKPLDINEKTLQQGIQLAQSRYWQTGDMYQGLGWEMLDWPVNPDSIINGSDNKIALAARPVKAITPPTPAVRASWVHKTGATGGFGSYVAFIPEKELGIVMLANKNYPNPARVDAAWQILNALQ
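20 mM phosphate pH 7.0 + 0.01% (detergent screen) or 0.0001% Triton X-100; 5.3 nM AmpC reagent; cpd preinc 15 min RT; nitrocefin (800 uM stock) to start; A480 q20 s × 4 min; Activity was normalised to no-enzyme and no-compound control wells.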
CHX counter = affects cycloheximide protein synthesis inhibition readout, counter-screen | cell reporter, cycloheximide protein synthesis inhibition counterscreen | max response, % | 300,000 compounds, 12% hits; in the data active = max response mostly above about 13%, no sharp cut-off; inactive = mostly below about 14%; note: read at 38.3 µM for the half of the compounds with a filed dose; 0% is about no effect
Shiga inhibitor = blocks Shiga toxin action in Vero cells | Vero cells, Shiga toxin protein synthesis inhibition reporter | inhibition, % at 38.7 µM | 290,000 compounds, 9.2% hits; in the data active = inhibition mostly above about 28%, no sharp cut-off; inactive = mostly below about 43%; note: 0% is about no effect
AMA1-RON2 inh = AMA1-RON2 (P. falciparum) interaction inhibition; AlphaScreen AMA1-biotinylated RON2 peptide binding; Potency, µM (highest dose often 58.2 µM), inactives show at the top dose activity change, negative = inhibition, most hits filed as inhibitors; 360,000 compounds, 0.2% hits; AID 720542;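 note: potency is the fitted concentration of half-maximal effect; 0% = vehicle wells and -100% = peptide control; nearly all actives have a fitted effect of over 45% in size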
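AMA1 (3D7) with his tag at 25 nM final met compounds first, then biotinylated RON2 peptide at 25 nM; detection used donor plus acceptor beads, 10 µg/mL apiece, read by AlphaScreen after 30 min at room temperature.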
SARS PLP yeast = blocks SARS-CoV papain-like protease in a yeast assay; S. cerevisiae expressing SARS-CoV PLpro, growth rescue; Potency, µM (series often up to 32.9 µM), inactives show at the top dose activity, positive = growth rescue, most hits filed as activators; 330,000 compounds, 0.19% hits; AID 485353; calls by dose curve; note: potency is the fitted concentration of half-maximal effect; 0% is about no effect; nearly all actives have a fitted effect of over 55% in size
AmpC detergent = inhibitors of E. coli AmpC beta-lactamase with detergent. P00811. AmpC hydrolysis of nitrocefin, absorbance 480 nm, 0.01% Triton. Potency, µM (highest dose often 114 µM), inactives show at the top dose activity change, negative = inhibition, most hits filed as inhibitors. 370,000 compounds, 0.041% hits. AID 485294;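 note: potency is the fitted concentration of half-maximal effect; 0% = no-compound wells and -100% = no-enzyme wells; nearly all actives have a fitted effect of over 25% in size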
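AmpC (5.3 nM in the dispensed reagent) in 20 mM phosphate pH 7.0 with 0.01% (detergent screen) or 0.0001% Triton X-100 was preincubated with compounds for 15 min at room temperature. Nitrocefin was then added from an 800 uM solution, and hydrolysis was followed at 480 nm.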
The depositor's hits bear a star; u = inconclusive; x = not tested or not shown; [ ] = another dose, or the depositor's remark. Unless noted, calls come from the whole dose curve; as a rule, active = well fitted curve in the direction sought with a large enough effect; inconclusive = small, poorly fitted or top-dose-only effect, or another doubt; inactive = no such curve, though single readings can be large; an effect the other way counts as inactive or inconclusive.

SMILES	AmpC no deterg	CHX counter	Shiga inhibitor	AMA1-RON2 inh	SARS PLP yeast	AmpC detergent
CCOC(=O)N1CCN(S(=O)(=O)c2ccc(C(=O)N(CCN(C)C)c3nc4ccc(Cl)cc4s3)cc2)CC1	-3%	27*	110*	3%	-3%	8%
O=C(Nc1nnc(SCC(=O)N2CCCc3ccccc32)s1)c1cccc2ccccc12	-13%	4	-4	10%	-10%	1%
COc1ccccc1CC(=O)O/N=C(\N)c1ccccn1	-7%	42*	92*	57%	-1%	3%
COc1cccc(NCc2cc(=O)oc3cc(-c4ccccc4)c(O)cc23)c1	-48%	27*	62*	-8%[11.6 µM]	18%	-11%
O=C(Nc1ccccc1N1CCCCC1)c1ccc(-c2ccc(Cl)cc2)o1	-5%	5	6	-26%	-1%	-2%
Cc1cc(/C=N/NC(=O)c2ccoc2C)cc(C)c1O	x	x	x	53%	x	x
NC(=S)Nc1nccc(-c2cccs2)n1	-8%	41*	61*	19%	3%	1%
COc1ccc(NC(=O)COc2ccccc2)cc1NC(=O)c1ccco1	40%	0	-3	12%	3%	-19%
Clc1ccc(-c2cn3cccnc3n2)cc1Cl	-58%	26*	61	7%	-15%	-6%
Brc1ccc(-c2cn3cccnc3n2)cc1	-7%	35*	75*	2%	-17%	0%
COC(=O)c1ccc(-n2c(C)cc(C(=O)COC(=O)CC3Sc4ccccc4NC3=O)c2C)cc1 (stereo not given)	-18%	21*	26*	-24%	-1%	-15%
COCCNC(=O)/C(C#N)=C/c1cccc(/C=C(\C#N)C(=O)NCCOC)c1	-51%	-4	-6	11%	5%	-4%
COc1cccc(-c2nc(-c3ccc(NC(=O)Cc4ccccc4OC)cc3)no2)c1	-38%	22*	43*	-25%	3%	4%
COc1ccc(Cl)cc1C(Nc1cccnc1)c1ccc2cccnc2c1O (stereo not given)	-18%	1	-6	-58%	-8%	9%
COc1ccc(OC)c(S(=O)(=O)NCc2cn3cccc(C)c3n2)c1	-12%	0	-3	-3%	19%	0%
CCN(CC)CCN(C(=O)C1=COCCO1)c1nc2ccc(C)cc2s1	3%	18*	35*	5%	3%	u
CCSc1nnc(NC(=O)CSc2nc3c(cc2C#N)CCCC3)s1	-41%	21	25	9%	-3%	-8%
CN(CC(=O)Nc1ccc(C#N)cc1)Cc1ccc(Cl)cc1	-30%	-3	-5	2%	0%	u
Brc1ccccc1OCCCn1cnc2ccccc21	29%	35*	52	u	0%	4%
CCOP(=O)(OCC)c1nc(/C=C/c2ccccc2)oc1NCc1ccc(OC)cc1	159%	3	16	29%	-14%	3%
Cc1ccc(C(=O)Nc2nc3ccccc3s2)s1	-29%	52*	32	4%	3%	-2%
O=C(C1=C[C@H](c2ccc3c(c2)OCO3)C[C@H](OCCCCO)O1)N1CCOCC1	14%	7	-6	-1%	3%	4%
O=C(C[C@@H]1C/C=C\C[C@H](NC(=O)OCC2c3ccccc3-c3ccccc32)C(=O)OC[C@@H]2CCCN2C1=O)N[C@H](CO)Cc1ccccc1	133%	x	x	10%	-12%	x
C=CCn1c(C)cc(C(=O)COC(=O)C2CC(=O)N(Cc3ccccc3)C2)c1C (stereo not given)	73%	12*	36	-16%	3%	u
Cc1nnc(SCC(=O)N2N=C(c3ccc(Cl)cc3)CC2c2ccco2)[nH]c1=O (stereo not given)	-41%	18*	46	3%	3%	-9%
Cc1cnc(NC(=O)c2cc3c(s2)CCCC3)s1	-36%	40*	61*	2%	-6%	2%
C/C=C/c1ccc(OCC(=O)Nc2ccncc2)c(OC)c1	-6%	21*	39*	-12%	-1%	-2%
COc1ccc(-c2cc(=Nc3ccc(C(=O)O)cc3)c3cc(C)ccc3o2)cc1	5%	63*	161*	-16%	0%	2%
O=C(NC(Cc1ccccc1)C(=O)O)/C(=C/c1ccccc1)NC(=O)c1ccccc1 (stereo not given)	-20%	-5	-7	2%	21%	-14%
Cn1c(=O)c2c(-c3ccccc3)n(-c3ccccc3O)cc2n(C)c1=O	-24%	-5	-31	11%	-11%	1%
